Measurements published in ChEMBL document CHEMBL3988442, “University of Dundee, Small-Polar-MMV Screening Library” (2021).
The whole screen tested about 38,000 compounds, of which about 1,200 (3.2%) showed an effect of 50% or more. The median lay at about -58%. Many of the other results were omitted from the sample, so strong results are more common in it than they were.

tested on: Plasmodium falciparum; experiment: Calibr Malaria Delayed Death Assay SOP; type: functional, organism-based; design: scale not given: in the data most compounds retested in dose-response had high values; conditions: concentration 4.99e-06 (unit not given; other assays of the set use mol/L)

Structure (SMILES)	Percent Effect [%]
COCC1CC2(CCN(Cc3nccs3)CC2)CN1Cc1ccccn1.O=C(O)C(F)(F)F.O=C(O)C(F)(F)F.O=C(O)C(F)(F)F (centres undefined)	-3.583
O=C(CCCn1cnc2ccccc2c1=O)Nc1nc[nH]n1	-6.042
O=C(NC1CCN(CC2CC2)C1)c1ccc(C(=O)c2cc[nH]c2)cc1 (centres undefined)	-13.77
CS(=O)(=O)NC[C@H]1Cn2c(-c3ccc(F)cc3)cnc2CO1	-35.88
COc1cccc(-c2n[nH]cc2CNCC2CCS(=O)(=O)C2)c1 (centres undefined)	-56.98
CNc1nc2ncc(Cl)cc2cc1C#N	-168.4
CCc1cnc(N)nc1NCCCn1cc(Cl)cn1	84.03
Oc1cccc(C2CN(c3nnc(C4CC4)s3)CCO2)c1 (centres undefined)	-92.75
O=C(NCc1ccco1)[C@H]1CC[C@@H]2[C@@H](CCN2Cc2cccnc2)O1.O=C(O)C(F)(F)F.O=C(O)C(F)(F)F	-37.9
Cc1noc(C)c1CN1C[C@@H]2CC(F)(F)C[C@@H]2C1.O=C(O)C(F)(F)F	-65.49
CC[C@H]1CN2CC[C@H]1C[C@@H]2CNCc1ccc2c(c1)OCO2	60.86
Cc1cccc(-c2ncc(CNC(C)Cc3ncccc3C)cn2)c1 (centres undefined)	-10.25
CCc1cc(CNC(=O)N2Cc3ccccc3N(C)CC2C)on1 (centres undefined)	-73.36
O=C(c1ccoc1)N1CC[C@H]2C[C@@H](c3nnc(C4CC4)o3)O[C@@H]2C1	-57.61
CS(=O)(=O)CCNC(=O)Nc1sc2ccccc2c1Cl	-106.1
Cc1c(C(C)NC2CCOCC2)cnn1-c1ccc(F)cc1F (centres undefined)	-4.766
COc1cccc(N2C(=O)CC3(CCNCC3)C2=O)c1.Cl	-133.6
COCCN(Cc1cc(O)nc2ccccc12)C(=O)NC(C)C	-37.53
O=C(c1cc2c(F)cccc2[nH]1)N1CCC(Nc2cccnn2)CC1	-107.1
c1cc(-c2n[nH]cc2-c2ccnc(N3CCCCCC3)n2)ccn1	76.99
CCC[C@H]1CN(C(=O)c2ccc3[nH]c(CO)nc3c2)C[C@@H]1N	-26.19
CSc1ccccc1C(=O)N1C[C@@H](N(C)C)[C@H](c2ccc(C)cc2)C1	-25.73
CC(C)N1CCCC(C(=O)NCCc2csc(-c3ccncc3)n2)C1 (centres undefined)	-80.76
Cc1cccc(CN2CCc3ncnc(N4CCCC4)c3CC2)n1.O=C(O)C(F)(F)F	-17.07
CCc1ccc(CN(C/C=C/c2ccccc2)CCOC)nc1	52.86
Cc1c(C(C)NCC2CCCC2)cnn1-c1ccc(F)cc1F (centres undefined)	70.86

Structure (SMILES)	Percent Effect [%]
CN(C)CCN1CCN(Cc2ccco2)Cc2cccnc21.O=C(O)C(F)(F)F.O=C(O)C(F)(F)F.O=C(O)C(F)(F)F	11.84
O=C(C1CC1)N1CCC(c2nc(-c3ccccc3)n[nH]2)CC1	-99.03
COc1ncc(C(=O)N2CCC(c3nc(C)n4ccsc34)CC2)cn1	-121.9
Cc1ccc(CNC(C)(C)c2noc(C(C)(C)C)n2)o1	-93.54
CCCc1nnc(N2CCN(c3ccccc3F)CC2)o1	-72.7
CCN(CC)CCn1cnc(-c2ccccc2)c1-c1cnc(C)s1	52.89
Cn1cc(CNCC(c2ccc(Cl)cc2)n2cccn2)cn1 (centres undefined)	16.07
CCOc1ccc(CN2CCN(C(=O)c3cc(C4CC4)[nH]n3)CC2)cc1	-17.17
COc1ccc(C2CCCN2C(=O)NCCCn2cccn2)cc1 (centres undefined)	-95.69
CCc1ccsc1C(=O)N1CCN(C(=O)CC(F)(F)F)CC1	-98.82
Cn1ccnc1NC[C@@H]1CCC[C@@H]2CN(Cc3cccnc3)C[C@@H]21.O=C(O)C(F)(F)F	-26.47
Cc1ccc(F)c(S(=O)(=O)NCCc2nnc[nH]2)c1	-33.36
COCC1c2c(cnn2C)CCN1C(=O)c1cscn1.O=C(O)C(F)(F)F (centres undefined)	-119.3
COC(=O)c1cnn(-c2cc(Oc3cccc(C)c3)ncn2)c1N	-10.04
CC(C)n1ccnc1C1CCN(C(=O)c2ccccc2)CC1	-13.68
COC(=O)CCC(=O)N1CCC2(CN(Cc3cccc(Cl)c3)C2)C1	-43.68
COc1ccc2c(ccn2CCC(=O)Nc2ccc(C(N)=O)cc2)c1	-55.48
O=C(c1ccco1)N1Cc2nccn2CC(Cn2ncccc2=O)C1 (centres undefined)	-89.1
CCN1CCC2(CC1)CC(NCc1ccncc1)c1ccccc1O2.O=C(O)C(F)(F)F.O=C(O)C(F)(F)F.O=C(O)C(F)(F)F (centres undefined)	77.69
CCN(C)C(=O)Nc1cc(F)c(OC)cc1F	-13.37
CCN(CC)C(=O)COc1ccnc2cc(OC)ccc12	-91.77
CN(C)CC(=O)N1CCc2sc(C(=O)NCC3CC3)cc21.O=C(O)C(F)(F)F	-49.99
CC(OCC(F)(F)F)C(=O)N1CCOCC1 (centres undefined)	-69.84
CN(C)C(=O)C1(Oc2ccc(Cl)cc2)CCNCC1	48.49
NC(=O)COc1ccc(CN2CCNC(C(=O)NC3CC3)C2)cc1Cl (centres undefined)	-16.07
Cc1nc2ccccc2nc1CN1CCCC1Cn1cccn1 (centres undefined)	67.78

Structure (SMILES)	Percent Effect [%]
FC(F)(F)c1ccc2nc([C@H]3CCN(C4CCC4)C3)[nH]c2c1	5.22
O=C(Cc1ccc(F)cc1)NCC1CCN(Cc2ccsc2)CC1	35.08
c1csc(N2CCN(Cc3cc4n(n3)CCNC4)CC2)n1	-68.56
COc1ccccc1-c1ncc(CN2CCCC(CCC(N)=O)C2)s1 (centres undefined)	-45.2
Cn1nccc1-c1nnn2c1COC(CNCc1nccs1)C2.O=C(O)C(F)(F)F (centres undefined)	-38.88
CN(C(=O)Cn1nc(-c2ccc(Cl)cc2)ccc1=O)C1CCS(=O)(=O)C1 (centres undefined)	1.296
CN1CCC(NCC(O)c2cccc(OCc3ccccc3)c2)CC1 (centres undefined)	90.23
CCOCC1CCN(C(=O)Nc2ccc3c(c2)CCCN3C)C1 (centres undefined)	57.13
O=C(Cn1cc(-c2ccccc2)ncc1=O)NC1CCCCC1	-177.8
CN(C)c1ncccc1CNc1snc(Cl)c1C#N	-8.92
O=c1cc(Cn2ccnc2)nc2n1CCCN(Cc1cccs1)C2	-55.92
Cc1n[nH]c2ncc(CNC3CCN(Cc4ccccn4)CC3)cc12.Cl	-31.75
CCN(CC)Cc1ccc(C(=O)NC2CCc3cc(F)ccc32)o1 (centres undefined)	13.89
CN1CCCCc2c1nc1c(c2N)CCC1.O=C(O)c1cc([N+](=O)[O-])ccc1Cl	64.96
O=C(O)Cc1cnc(-c2c(Cl)cccc2Cl)s1	-103
CC(O)CN1CCC(CNCc2cccc(C(F)(F)F)c2)CC1 (centres undefined)	82.43
CC(C)[C@@H]1CN(S(=O)(=O)c2cccc(C(=O)O)c2)C[C@H]1N(C)C	-75.82
Cc1cc(C(=O)Nc2cnn(CC(F)(F)F)c2)nc(N2CCOCC2)n1	-108.9
CCOc1ccccc1NC(=O)NCCc1ccoc1	-120.2
COc1ccc(C(CC(=O)O)NC(=O)CCc2cccs2)cc1OC (centres undefined)	-100.1
C[C@]1(O)CN(CCO)CC[C@@H]1Oc1cccc(F)c1	63.55
CC(=O)N(C)Cc1cccc(NC(=O)c2cnn(C)c2C)c1	-25.31
COc1coc(C(=O)Nc2nc(-c3ccncc3)cs2)cc1=O	-115.6
CCN1C[C@H]2C[C@H](C(=O)Nc3ccccc3)[C@@H](C1)O2.O=C(O)C(F)(F)F	-59.56
CC(=O)N1CCCn2nc(CNS(=O)(=O)N(C)C(C)C)cc2C1	-134.1
Cc1ccc(OCCCC(=O)NC(C)c2nnc3n2CCC3)cc1 (centres undefined)	-64.5

Structure (SMILES)	Percent Effect [%]
COC(=O)COn1c(SC)nc2ccccc2c1=O	-26.25
O=C(CCS(=O)(=O)c1ccccc1)NCCCn1cccn1	-18.78
COc1ncccc1NC(=O)NC(C)c1nncn1C (centres undefined)	-34.42
Fc1ccc(CN2CCOC(Cn3cncn3)C2)c2ncccc12 (centres undefined)	-95.84
CC(C)(C)n1cc(C2=CCN(CCNC(=O)c3ccccc3)CC2)cn1	15.76
CC(C)N(C)CCC(=O)N1CCCC(c2ccc(C(=O)O)cc2)C1 (centres undefined)	-175.3
OCCN1CCN(CC(O)c2ccc(OC(F)(F)F)cc2)CC1 (centres undefined)	-7.34
O=C(Nc1nccs1)c1csc(NC2CCCC2)n1	-183.6
COCCN1CCC(CNC(=O)c2cc(Cl)c[nH]2)CC1	-1.799
CC(C)CNC(=O)CNc1c(NCc2ccncc2)c(=O)c1=O	-63.87
Cc1nc[nH]c1-c1nccn1CCN1CCCOC1=O	-113
O=C(NCCN1CCC(c2cccs2)CC1)c1ccc(F)cc1Cl	-24.2
CCC(O)Cn1cc(C2=CCN(Cc3cc(O)nc(C)n3)CC2)cn1 (centres undefined)	-28.24
CN(C)C(=O)N1C[C@@H]2CC[C@H](C1)N(C/C=C/c1ccc(F)cc1)C2	56.59
CN(C)CCN(C)C(=O)Cc1ccc2c(c1)OCCO2.O=C(O)CC(O)(CC(=O)O)C(=O)O	-18.25
c1coc(-c2nc3c(c(NCc4n[nH]c5c4CCC5)n2)CCNCC3)c1	20.11
Cc1noc(C)c1CN1CCO[C@H]2CN(C3CCOCC3)C[C@H]21.O=C(O)C(F)(F)F	1.266
COc1cccn(CC(=O)N(C)Cc2ccoc2)c1=O	-45.98
CC(C)c1noc(CCNC(=O)N2CCN(c3cccs3)CC2)n1	-17.65
CN(Cc1cccnc1)[C@@H]1CN(c2ncc(F)cn2)[C@@H]2CCCO[C@H]12	-11.41
CN(Cc1ccco1)C[C@H]1OC[C@@H]2CCN(Cc3ccsc3)C[C@@H]21.O=C(O)C(F)(F)F.O=C(O)C(F)(F)F	65.82
Cc1nc2c(c(NC(C)c3nnn[nH]3)n1)Cc1ccccc1OC2 (centres undefined)	-22.04
CCN1CCCN(S(=O)(=O)c2cnc3onc(C)c3c2)CC1	-44.36
COCCN(Cc1sccc1C)C(=O)C1CCCN(C(N)=O)C1 (centres undefined)	-77.34
O=C(N1CCCC(n2cncn2)C1)C1(c2ccc(Cl)cc2)CCC1 (centres undefined)	-26.48
c1cncc(-c2nc(C3CC3)ncc2-c2ccnc(N3CCCC3)n2)c1	-168.7
